Measurements reported in PubChem BioAssay AID1159580 (chemical genetic matrix, 2015).
Values joined by “and” are separate entries in the source; they are usually repeats but may differ in a detail not shown here. Identical values can stand only once. In all, about 5,500 compounds went through this assay and about 2,000 (36%) were called active. Roughly 18% stayed inconclusive and do not appear here. Rule as the data show it: active = normalized growth mostly below about 0.91 (no sharp cut-off); inconclusive = no clear call, values can overlap the other calls; inactive = mostly above about 0.92. This is one part of the list.

Assay: chemical genetic growth profiling, strain panel (AID 1159580);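 also: tested at 20 µM; growth read once vehicle control cultures reached saturation at 30 °C; 1 = growth at the plate median or of vehicle wells; lower values mean less growth of the strain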
Conditions: S. cerevisiae deletion strains, growth OD

Measured: normalized growth

COc1ccc2c(c1)OC/C(=C/c1ccc(OC)c(OC)c1)C2=O
inactive: locus YAL013W, strain DEP1, stronger effect = lower value 1.01 | locus YAL021C, strain ccr4, stronger effect = lower value 0.997 | locus YAL030W, strain snc1, stronger effect = lower value 0.986 | locus YBL061C, strain skt5, stronger effect = lower value 1 | locus YBR021W, strain FUR4, stronger effect = lower value 0.873 | locus YBR171W, strain sec66, stronger effect = lower value 0.978 | locus YBR229C, strain ROT2, stronger effect = lower value 0.981 | locus YBR279W, strain paf1, stronger effect = lower value 0.946 | locus YCL029C, strain bik1, stronger effect = lower value 0.943 | locus YCR088W, strain abp1, stronger effect = lower value 0.98 | locus YDL005C, strain med2, stronger effect = lower value 1.02 | locus YDL035C, strain GPR1, stronger effect = lower value 0.978 | locus YDL040C, strain nat1, stronger effect = lower value 0.974 | locus YDL074C, strain BRE1, stronger effect = lower value 0.928 | locus YDL101C, strain DUN1, stronger effect = lower value 0.95 | locus YDL185W, strain tfp1, stronger effect = lower value 0.987 | locus YDL192W, strain arf1, stronger effect = lower value 0.944 | locus YDR001C, strain nth1, stronger effect = lower value 0.983 | locus YDR069C, strain doa4, stronger effect = lower value 1.01 | locus YDR101C, strain arx1, stronger effect = lower value 0.963 | locus YDR159W, strain sac3, stronger effect = lower value 0.874 | locus YDR195W, strain ref2 1.1 | locus YDR297W, strain sur2, stronger effect = lower value 0.943 | locus YDR334W, strain swr1, stronger effect = lower value 0.974 | locus YDR388W, stronger effect = lower value 0.958 | locus YEL037C, strain rad23, stronger effect = lower value 0.984 | locus YER015W, strain faa2, stronger effect = lower value 0.936 | locus YER016W, strain bim1, stronger effect = lower value 1.03 | locus YER110C, stronger effect = lower value 0.945 | locus YER111C, strain swi4, stronger effect = lower value 1.01 | locus YER155C, strain BEM2, stronger effect = lower value 0.962 | locus YER167W, strain BCK2, stronger effect = lower value 0.947 | locus YFR010W, strain ubp6, stronger effect = lower value 0.986 | locus YGL078C, strain dbp3, stronger effect = lower value 0.976 | locus YGL167C, strain pmr1, stronger effect = lower value 1.06 | locus YGL173C, strain kem1, stronger effect = lower value 0.984 | locus YGL227W, strain vid30, stronger effect = lower value 0.986 | locus YGL248W, strain PDE1, stronger effect = lower value 0.916 | locus YGR135W, strain pre9, stronger effect = lower value 0.914 | locus YGR252W, strain gcn5, stronger effect = lower value 0.799 | locus YHR013C, strain ard1, stronger effect = lower value 0.862 | locus YHR027C, strain rpn1, stronger effect = lower value 0.979 | locus YHR079C, strain IRE1 (second series), stronger effect = lower value 0.979 | locus YHR079C, strain IRE1, stronger effect = lower value 0.952 | locus YHR094C, strain hxt1, stronger effect = lower value 0.969 | locus YHR200W, strain rpn10, stronger effect = lower value 0.969 | locus YIL073C, strain SPO22, stronger effect = lower value 0.833 | locus YIL125W, strain kgd1, stronger effect = lower value 0.973 | locus YIR030C, strain dcg1, stronger effect = lower value 0.978 | locus YJL092W, strain hpr5, stronger effect = lower value 0.97 | locus YJL115W, strain asf1, stronger effect = lower value 0.98 | locus YJL129C, strain trk1, stronger effect = lower value 0.929 | locus YJL134W, strain LCB3, stronger effect = lower value 0.996 | locus YJL154C, strain vps35, stronger effect = lower value 0.993 | locus YJL168C, strain set2, stronger effect = lower value 0.965 | locus YJL187C, strain SWE1 (second series), stronger effect = lower value 0.937 | locus YJL187C, strain SWE1, stronger effect = lower value 0.973 | locus YJR043C, strain POL32, stronger effect = lower value 0.915 | locus YJR066W, strain TOR1, stronger effect = lower value 0.903 | locus YJR075W, strain HOC1, stronger effect = lower value 0.955 | locus YKL009W, strain mrt4, stronger effect = lower value 0.973 | locus YKL068W, stronger effect = lower value 1.02 | locus YKL085W, strain MDH1 (second series), stronger effect = lower value 0.98 | locus YKL085W, strain MDH1, stronger effect = lower value 0.98 | locus YKL190W, strain CNB1, stronger effect = lower value 0.982 | locus YKR026C, strain gcn3, stronger effect = lower value 0.984 | locus YKR091W, strain srl3, stronger effect = lower value 0.979 | locus YLL026W, stronger effect = lower value 0.979 | locus YLL041C, strain sdh2, stronger effect = lower value 1.01 | locus YLR039C, strain RIC1, stronger effect = lower value 0.727 | locus YLR058C, strain SHM2, stronger effect = lower value 0.949 | locus YLR102C, strain apc9, stronger effect = lower value 0.974 | locus YLR113W, strain HOG1, stronger effect = lower value 0.933 | locus YLR258W, strain gsy2, stronger effect = lower value 0.915 | locus YLR262C, strain YPT6, stronger effect = lower value 0.805 | locus YLR342W, strain FKS1 (second series), stronger effect = lower value 0.809 | locus YLR342W, strain FKS1, stronger effect = lower value 0.92 | locus YLR357W, strain rsc2, stronger effect = lower value 0.985 | locus YLR370C, strain arc18, stronger effect = lower value 0.962 | locus YLR371W, strain rom2, stronger effect = lower value 0.951 | locus YLR384C, strain iki3, stronger effect = lower value 1 | locus YML016C, strain PPZ1, stronger effect = lower value 0.989 | locus YML032C, strain rad52, stronger effect = lower value 0.955 | locus YML120C, strain ndi1, stronger effect = lower value 0.979 | locus YML124C, strain tub3, stronger effect = lower value 0.982 | locus YMR078C, strain ctf18, stronger effect = lower value 0.981 | locus YMR125W, strain sto1, stronger effect = lower value 0.966 | locus YMR129W, stronger effect = lower value 0.996 | locus YMR223W, strain ubp8, stronger effect = lower value 0.941 | locus YMR231W, strain pep5, stronger effect = lower value 0.984 | locus YMR307W, strain GAS1, stronger effect = lower value 0.955 | locus YNL067W, strain RPL9B, stronger effect = lower value 0.931 | locus YNL128W, strain TEP1, stronger effect = lower value 0.96 | locus YNL183C, strain NPR1, stronger effect = lower value 0.9 | locus YNL209W, strain ssb2, stronger effect = lower value 0.967 | locus YNL233W, strain BNI4, stronger effect = lower value 0.873 | locus YNL248C, strain rpa49, stronger effect = lower value 0.935 | locus YNL250W, strain rad50, stronger effect = lower value 0.98 | locus YNL271C, strain bni1, stronger effect = lower value 0.971 | locus YNL298W, strain CLA4, stronger effect = lower value 0.93 | locus YNL322C, strain KRE1 (second series), stronger effect = lower value 0.98 | locus YNR049C, strain mso1, stronger effect = lower value 0.978 | locus YNR052C, strain pop2, stronger effect = lower value 0.964 | locus YOL006C, strain TOP1, stronger effect = lower value 0.724 | locus YOL012C, strain htz1 0.627 | locus YOL147C, strain pex11, stronger effect = lower value 0.956 | locus YOR001W, strain rrp6, stronger effect = lower value 0.955 | locus YOR061W, strain CKA2, stronger effect = lower value 0.979 | locus YOR069W, strain VPS5, stronger effect = lower value 1 | locus YOR070C, strain gyp1, stronger effect = lower value 0.929 | locus YOR080W, strain dia2, stronger effect = lower value 0.986 | locus YOR136W, strain idh2, stronger effect = lower value 0.967 | locus YOR144C, strain elg1, stronger effect = lower value 0.976 | locus YOR231W, strain MKK1, stronger effect = lower value 0.921 | locus YOR265W, strain rbl2, stronger effect = lower value 0.954 | locus YOR316C, strain cot1, stronger effect = lower value 0.967 | locus YPL241C, strain CIN2, stronger effect = lower value 0.994 | locus YPL256C, strain CLN2, stronger effect = lower value 0.972 | locus YPR119W, strain clb2, stronger effect = lower value 0.994 | locus YPR141C, strain kar3, stronger effect = lower value 0.996 | locus YPR167C, strain met16, stronger effect = lower value 0.952 | strain wtn01, stronger effect = lower value 0.936
0.733 (active) and 0.959 (inactive): locus YJL095W, strain BCK1, stronger effect = lower value
0.838 (active) and 0.944 (inactive): locus YHR030C, strain SLT2, stronger effect = lower value
active: locus YAL026C, strain drs2, stronger effect = lower value 0.891 | locus YBR009C, strain hhf1, stronger effect = lower value 0.803 | locus YBR023C, strain chs3, stronger effect = lower value 0.882 | locus YBR231C, strain swc5, stronger effect = lower value 0.88 | locus YCL011C, strain gbp2, stronger effect = lower value 0.905 | locus YCL016C, strain dcc1, stronger effect = lower value 0.856 | locus YCL061C, strain MRC1, stronger effect = lower value 0.887 | locus YCL069W, strain vba3, stronger effect = lower value 0.873 | locus YDR137W, strain rgp1, stronger effect = lower value 0.682 | locus YDR162C, strain NBP2, stronger effect = lower value 0.833 | locus YDR318W, strain mcm21, stronger effect = lower value 0.894 | locus YDR335W, strain msn5, stronger effect = lower value 0.899 | locus YDR392W, strain spt3, stronger effect = lower value 0.212 | locus YDR502C, strain sam2, stronger effect = lower value 0.893 | locus YEL003W, strain gim4, stronger effect = lower value 0.893 | locus YEL061C, strain CIN8 (second series), stronger effect = lower value 0.863 | locus YEL061C, strain CIN8, stronger effect = lower value 0.911 | locus YER155C, strain BEM2 (second series), stronger effect = lower value 0.625 | locus YGL086W, strain mad1, stronger effect = lower value 0.9 | locus YGL240W, strain doc1, stronger effect = lower value 0.852 | locus YGL253W, strain hxk2, stronger effect = lower value 0.764 | locus YHR129C, strain ARP1, stronger effect = lower value 0.867 | locus YHR142W, strain chs7, stronger effect = lower value 0.668 | locus YIL066C, strain RNR3, stronger effect = lower value 0.832 | locus YJL095W, strain BCK1 (second series), stronger effect = lower value 0.864 | locus YJL164C, strain tpk1, stronger effect = lower value 0.852 | locus YJL166W, strain qcr8, stronger effect = lower value 0.756 | locus YKL160W, strain elf1, stronger effect = lower value 0.758 | locus YKR001C, strain vps1, stronger effect = lower value 0.861 | locus YLL001W, strain dnm1, stronger effect = lower value 0.845 | locus YLR027C, strain aat2, stronger effect = lower value 0.914 | locus YLR221C, strain rsa3, stronger effect = lower value 0.886 | locus YLR262C, strain YPT6 (second series), stronger effect = lower value 0.682 | locus YLR268W, strain sec22, stronger effect = lower value 0.852 | locus YLR320W, strain mms22, stronger effect = lower value 0.71 | locus YLR330W, strain CHS5, stronger effect = lower value 0.838 | locus YLR418C, strain cdc73, stronger effect = lower value 0.621 | locus YMR058W, strain fet3, stronger effect = lower value 0.87 | locus YMR205C, strain PFK2, stronger effect = lower value 0.68 | locus YNL071W, strain lat1, stronger effect = lower value 0.38 | locus YNL307C, strain MCK1, stronger effect = lower value 0.412 | locus YOR083W, strain WHI5, stronger effect = lower value 0.852 | locus YOR106W, strain vam3, stronger effect = lower value 0.842 | locus YOR184W, strain ser1, stronger effect = lower value 0.805 | locus YOR270C, strain vph1, stronger effect = lower value 0.686 | locus YOR290C, strain snf2, stronger effect = lower value 0.813 | locus YPL051W, strain arl3, stronger effect = lower value 0.852 | locus YPL078C, strain atp4, stronger effect = lower value 0.793 | locus YPL106C, strain sse1, stronger effect = lower value 0.841 | locus YPL240C, strain hsp82, stronger effect = lower value 0.87 | locus YPR163C, strain tif3, stronger effect = lower value 0.726
